Source: PubChem BioAssay (The Scripps Research Institute Molecular Screening Center)
CHRM1 antagonist: human CHRM1 antagonism | 360,000 tested, 1.3% active | CHO-K1 hM1, Fluo-8 calcium fluorescence, ACh EC80 antagonist | P11229 | inhibition, % at 3 µM | AID 588852;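 active = percent inhibition above its own plate's cutoff, namely the mean of that plate's compound wells plus 3 SD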;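 note: peak over basal fluorescence ratio during 140 s after agonist addition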
Target sequence (P11229 whole entry, looked up): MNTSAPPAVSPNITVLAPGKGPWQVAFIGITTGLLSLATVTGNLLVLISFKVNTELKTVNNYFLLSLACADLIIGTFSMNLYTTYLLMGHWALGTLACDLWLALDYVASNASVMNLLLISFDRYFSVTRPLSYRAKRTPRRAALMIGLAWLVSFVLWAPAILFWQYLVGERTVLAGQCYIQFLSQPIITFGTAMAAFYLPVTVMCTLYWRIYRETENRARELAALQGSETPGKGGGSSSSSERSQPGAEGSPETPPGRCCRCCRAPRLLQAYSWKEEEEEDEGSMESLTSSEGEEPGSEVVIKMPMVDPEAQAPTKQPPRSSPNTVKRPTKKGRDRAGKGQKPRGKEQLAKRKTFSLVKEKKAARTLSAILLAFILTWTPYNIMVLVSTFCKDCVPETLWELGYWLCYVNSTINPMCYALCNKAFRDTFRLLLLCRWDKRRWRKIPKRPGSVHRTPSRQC
CHRM1 agonist: human M1 muscarinic receptor agonism; activation, % at 3 µM; AID 588814; CHO-K1 hM1, Fluo-8 calcium fluorescence, agonist mode; 0% DMSO, 100% acetylcholine EC100; 360,000 tested, 0.33% active;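 active = activation above the run's mean compound activation plus 3 SD, cut at about 16% in these data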;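 note: peak over basal fluorescence ratio within a 140 s kinetic read after compound addition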
CHO-K1 Ca ag: M1 agonist counterscreen hit in parental CHO-K1 cells. 360,000 tested, 0.48% active. AID 602248. Fluo-8 calcium fluorescence; scaled to maximal ATP response, vehicle zero. activation, % at 3 µM; in the data active = activation above about 15%;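 note: untransfected CHO-K1 host cells lacking M1 receptor as counterscreen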
M1 PAM: human CHRM1 positive allosteric modulation; 360,000 tested, 0.088% active; CHO-K1 hM1, Fluo-8 calcium fluorescence, ACh EC20; 0% = ACh EC20, 100% = maximal ACh; P11229; activation, % at 3 µM; in the data active = activation above about 19%, passing the limit was not always enough
M1 PAM parental: M1 PAM counterscreen hit in parental CHO-K1 cells. AID 602247. ATP EC20, Fluo-8 calcium fluorescence; 0% at ATP EC20, 100% at ATP max. activation, % at 3 µM. 360,000 tested, 0.02% active;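 active = activation above the run cutoff, the mean activation of all test compounds plus 3 SD, cut at about 40% in these data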;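 note: peak over basal fluorescence ratio in a 140 s read after ATP addition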
CHO-K1 Ca antag: counter-screen for M1 antagonists: effect in parental CHO-K1 cells | ATP-induced calcium, Fluo-8 fluorescence | inhibition, % at 3 µM | 360,000 tested, 0.6% active | AID 602250;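 active = inhibition above a per-plate cutoff, the plate's mean sample inhibition plus 3 SD, cut at about 24% in these data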
Of the large screens only hits and unclear results are named; the others gave an inactive call; ! = not confirmed by another sample. Most compounds without a hit are left out; they make up all but 2.3% or so of the library.

O=C(c1cccc(C(F)(F)F)c1)N1CCC(O)(CS(=O)(=O)Cc2ccc(Cl)cc2)CC1	CHO-K1 Ca antag 29
CN(C)CCN(Cc1ccccc1)c1ccnc(N(C)C)c1C#N	none
O=C(Nc1ccc(Br)c(Cl)c1)c1ccco1	none
O=C(NNC(=O)c1cc(-c2ccccc2)nc2ccccc12)Nc1cccc(Cl)c1	CHRM1 antagonist 25
CCc1nc2c(OCC(=O)c3ccc(F)cc3)cccn2c1N(C)C(=O)c1cccs1	CHO-K1 Ca antag 26
Clc1ccc(SCCOCCN2CCOCC2)cc1	none
COc1ccccc1C(=O)NC(CCSC)C(=O)OCC(=O)N1CCCC1=O (stereo not drawn)	none
Cc1ccc(S(=O)(=O)CCC(=O)OCC(=O)N(C)CC(=O)Nc2ccc(F)cc2)cc1	CHRM1 antagonist 20
c1ccc(CN2CCN(CCOCCOc3ccc4c(c3)CCC4)CC2)cc1	CHRM1 antagonist 29.2
O=C1N(c2ccccc2)C[C@@H]2C[C@@H](c3cccs3)N3CCC[C@@]123	CHRM1 antagonist 90
O=C(NCc1ccc(F)cc1)c1cc(C2CCCN(C(=O)c3ccc4c(c3)CCO4)C2)on1 (stereo not drawn)	none
CC1CN(C)C(C)C/C1=N\Oc1ccc([N+](=O)[O-])cc1 (stereo not drawn)	none
Cc1cc(C(=O)Nc2cccc(-c3ccc(N4CCOCC4)nn3)c2)ccc1[N+](=O)[O-]	CHRM1 antagonist 35
COc1cc(C(=O)Nc2ccc3c(c2)N(C(=O)CCN(C)C)c2ccccc2CC3)cc(OC)c1OC	CHRM1 antagonist 27
CN(C)CCN1CCN(C2CN(CCc3ccccc3)S(=O)(=O)C2)CC1 (stereo not drawn)	none
CN(C)C(=O)Nc1ccccc1	none
O=C(Nc1ccc(-n2ccc(C(F)(F)F)n2)cc1)Nc1cccc(Cl)c1	CHRM1 antagonist 45.2, CHO-K1 Ca antag 30.5
CCOC(=O)[C@]12CCC=C1N(Cc1ccc3c(c1)OCO3)C(=O)[C@H](CC(=O)NCC13CC4CC(CC(C4)C1)C3)C2	none (no result: CHRM1 antagonist, CHRM1 agonist, M1 PAM)
COc1ccc(C(=O)OCCc2sc[n+](CC(=O)c3ccccc3)c2C)cc1	CHRM1 antagonist 69
COc1ccc(C(N)c2csc(Nc3nncc4ccccc34)n2)cc1 (stereo not drawn)	none
Cc1cccc2[nH]c(CN(C)Cc3nc(CC4CC4)no3)nc12	none
CCc1nc2c(OCc3c(C)noc3C)cccn2c1N(C=O)Cc1ccc(OC)cc1	M1 PAM parental 41.0
N#C/C(=C/c1ccc(O)cc1)C(=O)NCc1ccc(Cl)cc1	none
CC(=O)c1c(C)nn(CC(O)COc2ccc3ccccc3c2)c1C (stereo not drawn)	none
CCN(c1ccc(NC(=O)COC(=O)c2ccc(S(=O)(=O)N3CCCC3)cc2)cc1)C(C)C	CHRM1 antagonist 68
O=S1(=O)CC(N2CCN(CCO)CC2)CN1C1CCCCC1 (stereo not drawn)	none
COc1ccc(C(=O)C2CCCN(C(=O)CCc3scnc3C)C2)c(C)c1 (stereo not drawn)	CHO-K1 Ca ag 17.8
Cc1ccc(NC(=O)CSc2ncn[nH]2)cc1	CHO-K1 Ca ag 19
Cc1ccc(Nc2ccc(-n3ccnc3)nn2)cc1C	none
COc1cc(NC(=O)COc2cccc3c2OC(C)(C)C3)cc(OC)c1OC	CHO-K1 Ca ag 18.3
CC(OC(=O)COc1ccccc1Cc1ccccc1)C(=O)N(C)c1ccccc1 (stereo not drawn)	none
COc1ccc(CNS(=O)(=O)NCc2ccc(C)cc2)cc1OC	CHO-K1 Ca ag 19.3
COc1cc2c(-c3ccc4cc[nH]c4c3)c(-c3ccsc3)oc(=O)c2cc1OC	CHRM1 antagonist 37
CCO[C@H]1OC(C(=O)NCc2ccccc2)=C[C@@H](c2ccc(C(F)(F)F)cc2)[C@@H]1CCCO	none
CC(=O)c1ccc(N2CCN(CC(O)COC(c3ccccc3)c3ccccc3C)CC2)cc1 (stereo not drawn)	CHRM1 antagonist 101.2
NC(=O)C1CCN(C(=O)CSc2nc3ccccc3s2)CC1	CHO-K1 Ca antag 24
COc1cc2c(cc1NC(=O)CN1CCN(S(=O)(=O)c3ccc(C)cc3)CC1)oc1ccccc12	M1 PAM 23
Cc1ccc(C(O)CSc2nnc(-c3ccc4ccccc4c3)n2C)cc1 (stereo not drawn)	none
NC(=O)N=Nc1c2[nH]c3ccccc3nc-2c2ccccc12	none
CC[C@]12c3[nH]c4cc(CCC(=O)N(C)C)ccc4c3CCN1C(=O)[C@@H](CC(=O)NCCc1ccccn1)C[C@@H]2C(=O)N1CCN(C(=O)C2CC2)CC1	none
CCN1CCN(CCc2nc3cc(NC(=O)COc4ccc(Cl)cc4)ccc3n2C)CC1	none
O=C(COC(=O)c1cc(Cl)ccc1O)NNC(=O)c1ccccc1F	none
CC(C)N1CCc2c(sc(NC(=S)NC(=O)c3ccccc3)c2C#N)C1	none
CCOc1ccc(N2C(=O)CC(NCCNc3ccc(C(=O)c4cccs4)cc3)C2=O)cc1 (stereo not drawn)	none
Cn1c(CCN2CCCCC2)nc2cc(NS(=O)(=O)c3ccccc3)ccc21	none
CC1CCC(NS(=O)(=O)c2ccc(N3CCCC3=O)cc2)CC1 (stereo not drawn)	CHRM1 antagonist 45.8, CHO-K1 Ca ag 19.5
COc1ccc(CNc2ncnc3cc(Cl)ccc23)cc1OC	none
O=S(=O)(c1ccc(Br)s1)N1CCC2(CC1)OCCO2	none
COc1ccc(NS(=O)(=O)c2ccc(-c3coc(C)n3)cc2)cc1	none
CCOc1ccc(C2C(C#N)=C(N)SC(N)=C2C#N)c(OCC)c1	CHRM1 agonist 18
COc1ccc(-c2noc3c2-c2nc(-c4ccc(Cl)cc4)sc2CC3)cc1	none
CC1=C(C(=O)Nc2cccnc2)C(c2ccc3c(c2)OCO3)C2=C(CCCC2=O)N1 (stereo not drawn)	none
CN(C)CCCN(C(=O)c1cc(Cl)sc1Cl)c1nc2cc3c(cc2s1)OCO3	CHRM1 antagonist 96
CN(C)C(CNC(C(=O)Nc1ccc([N+](=O)[O-])cc1Br)c1ccccc1)c1ccccc1 (stereo not drawn)	none
Clc1cccc(CNc2ccn3nc(-c4cccs4)cc3n2)c1	none
CCCCOc1ccc(Br)cc1CSC(=N)N	CHRM1 antagonist 26.3, CHO-K1 Ca antag 33.6
COc1ccc(C(CNc2ccc(S(=O)(=O)N3CCCC3)cc2[N+](=O)[O-])N2CCCC2)cc1 (stereo not drawn)	CHRM1 antagonist 75
Cc1cc(C(=O)COC(=O)C2=COCCO2)c(C)n1-c1ccc2c(c1)OCO2	none
CCCc1cnc(Nc2nc(C(N)Cc3ccc(C(F)(F)F)cc3)cs2)nc1 (stereo not drawn)	CHRM1 agonist 18
O=C(CCN1CCN(CCO)CC1)Nc1ccc(OCc2ccccc2)cc1	none
CC(C)CCNC(=O)NC(=O)CSc1ncccn1	none
COc1cc(/C=C2\SC(=S)N(NS(=O)(=O)c3ccc(C)cc3)C2=O)ccc1O	CHO-K1 Ca ag 24
CCN(C[C@H]1N[C@@](CC)(C(=O)OC)[C@H]2C(=O)N(C)C(=O)[C@@H]12)C(=O)Nc1ccc(C)cc1	none
c1ccc(CC2CCN(C3=Nc4cccc5cccc3c45)CC2)cc1	CHRM1 antagonist 72
